For 6 compounds, composite z-score and z-score results are on record in PubChem BioAssay.

The source made the active and inactive calls.

Assay [1] has as its system Plasmodium falciparum Sir2 (PF13_0152, Sir2A). Nature of the assay: Plasmodium falciparum Sir2A binding compounds – biochemical, small-molecule microarray, 635 nm fluorescence, primary screen (AID 1098).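 Further: score merges spot fluorescence intensity with its signal-to-noise ratio.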 Particulars: fluorescence 635 nm, higher = more signal.
Assay [2] is described as follows: probe aDKK1 binding to arrayed compounds – biochemical, biotinylated probe, 635/667 nm fluorescence, primary screen (AID 1099).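 Further: score merges 667nm spot fluorescence with signal to noise across triplicate slides.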 The following applies: small-molecule microarray, higher = more signal.
Assay [3] is described as follows: probe aCHRDL2 binding to arrayed compounds – biochemical, biotinylated probe, 635/667 nm fluorescence, primary screen (AID 1100). Particulars: small-molecule microarray, higher = more signal.
Assay [4] in a line: change in splice reporter luminescence, either direction, cell-based, HEK293, spliceosome inhibition project, primary screen (AID 1101).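 Further: HEK293 cells carrying a splicing-competent luciferase reporter gene; test concentration not given here.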 The following applies: HEK293 splicing luciferase reporter, 24 h, higher = more signal, called active from +8 up or from −8 down.
For assay [5], the target named is Fibroblast growth factor 10 (Homo sapiens) (UniProt O15520). Nature of the assay: compounds binding fibroblast growth factor 10 – biochemical, small-molecule microarray, 635 nm fluorescence, primary screen (AID 1102). The following applies: FGF10 binding, fluorescence 635 nm, higher = more signal.
The test system of assay [6] is glycogen synthase kinase-3 (GSK3A per assay name; protocol says GSK3B). Nature of the assay: compounds binding glycogen synthase kinase-3 – biochemical, small-molecule microarray, 635 nm fluorescence, GSK3A, primary screen (AID 1103). Further: the record names both GSK3A and GSK3B. Particulars: fluorescence 635 nm, higher = more signal.
Assay [7] has as its target Epidermal growth factor receptor (Homo sapiens) (UniProt P00533). Nature of the assay: compounds binding epidermal growth factor receptor – biochemical, small-molecule microarray, 635 nm fluorescence, primary screen (AID 1104).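 Further: score merges 667 nm emission intensity with spot signal to noise over triplicate slides.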 Particulars: EGFR binding, higher = more signal.
The target of assay [8] is Follistatin-related protein 3 (Homo sapiens) (UniProt O95633). Nature of the assay: compounds binding follistatin-related protein 3 – biochemical, small-molecule microarray, 635 nm fluorescence, primary screen (AID 1105).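 Further: score merges emission near 667 nm and signal to noise per printed spot across three slides.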 The following applies: FSTL3 binding, higher = more signal.
Assay [9] deals with Dickkopf-related protein 1 (Homo sapiens) (UniProt O94907). Nature of the assay: small molecules binding DKK1 protein – biochemical, small-molecule microarray, 635 nm fluorescence scan, primary screen (AID 1106).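 Further: score merges emission near 667 nm with signal to noise over three replicate slides.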 The following applies: higher = more signal.
Assay [10] concerns Inhibin beta A chain (activin A). Nature of the assay: small molecules binding activin A – biochemical, small-molecule microarray, 635 nm fluorescence scan, primary screen (AID 1107).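 Further: mouse activin A protein probed at 4.33 µg/mL on printed slides; score merges bound-protein fluorescence near 667 nm with spot signal-to-noise.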 The following applies: INHBA, higher = more signal.
The test system of assay [11] is Human papillomavirus type 1a protein E7 (residues 44-93). Nature of the assay: small molecules binding HPV E7 44-93 – biochemical, small-molecule microarray, residues 44-93, 635 nm fluorescence, primary screen (AID 1108).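 Further: E7 fragment applied at 1 µg/mL in TBST for 1 h at 4 C; score combines spot fluorescence with its signal to noise ratio.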 Particulars: fluorescence 635 nm, higher = more signal.
Assay [12] is described as follows: hepatitis C replication reporter changes, two-sided – Huh7 cells, luciferase reporter, HCV replication inhibitor project, primary screen (AID 1109).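 Further: huh7 hepatoma cells harbouring a luciferase neomycin HCV replicon reporter; luciferase luminescence as measure of HCV replicon replication; test concentration not given here.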 The following applies: Huh7 HCV replicon luciferase reporter, 48 h; higher = more signal. In general terms: A reporter such as luciferase makes a cellular process visible.
Assay [13] concerns the target Left-right determination factor 2 (Homo sapiens) (UniProt O00292). Nature of the assay: small molecules binding LEFTY2 protein – biochemical, small-molecule microarray, 635 nm fluorescence scan, primary screen (AID 1110). Particulars: higher = more signal.
Assay [14] concerns the target Calmodulin-1 (Homo sapiens) (UniProt P0DP23). Nature of the assay: small molecules binding calmodulin-1 with EGTA – biochemical, small-molecule microarray, Cy5-labelled CALM1, profiling panel (AID 1111).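 Further: labelled calmodulin applied in Tris saline Tween buffer holding calcium plus EGTA and DTT.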 Particulars: Cy5-CALM1 binding fluorescence, higher = more signal.
Assay [15] has the same target. Nature of the assay: small molecules binding Ca-loaded calmodulin-1 – biochemical, small-molecule microarray, Cy5-labelled CALM1, plus calcium, artefact control for SMM control-protein annotation, profiling panel (AID 1112).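 Further: score merges spot fluorescence with signal to noise from triplicate slides.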 Particulars: Cy5-CALM1 binding fluorescence, higher = more signal.
Assay [16] is described as follows: probe aWnt5a binding to arrayed compounds – biochemical, biotinylated probe, 635/667 nm fluorescence, primary screen (AID 1113).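 Further: score merges 667 nm fluorescence intensity with signal-to-noise per printed feature.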 Particulars: small-molecule microarray, higher = more signal.
A short description of assay [17]: probe aShh binding to arrayed compounds – biochemical, biotinylated probe, 635/667 nm fluorescence, primary screen (AID 1114).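 Further: probe is biotin-labelled aShh protein from a stem cell growth factor screen; measures binding of labelled protein to compounds printed on the slide; score merges feature fluorescence at 667 nm with signal-to-noise.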 Particulars: small-molecule microarray, higher = more signal.
A short description of assay [18]: probe aNog binding to arrayed compounds – biochemical, biotinylated probe, 635/667 nm fluorescence, primary screen (AID 1115).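 Further: probe is biotinylated aNog protein used at 0.15 µg/mL for 1 h at 4 C; z-score combines 667 nm fluorescence of each spot with its signal to noise.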 The following applies: small-molecule microarray, higher = more signal.
The target of assay [19] is Torsin-1A-interacting protein 1 (Homo sapiens) (UniProt Q5JTV8). Nature of the assay: compound microarray binding of lysate hLAP1 – cell lysate, small-molecule microarray, COS7 lysate, 635/667 nm fluorescence, primary screen (AID 1116). Particulars: 635 nm fluorescence, higher = more signal.
Assay [20] addresses Alpha-bungarotoxin (Bungarus multicinctus) (UniProt P60615). Nature of the assay: compounds binding labelled alpha-BTX control protein – biochemical, small-molecule microarray, Alexa647 label, 635/667 nm fluorescence, artefact control for SMM control protein annotation, profiling panel (AID 1117). The following applies: alpha-BTX-A647 binding fluorescence, higher = more signal.

Sequence of Torsin-1A-interacting protein 1 (Homo sapiens) (Q5JTV8 whole entry, looked up): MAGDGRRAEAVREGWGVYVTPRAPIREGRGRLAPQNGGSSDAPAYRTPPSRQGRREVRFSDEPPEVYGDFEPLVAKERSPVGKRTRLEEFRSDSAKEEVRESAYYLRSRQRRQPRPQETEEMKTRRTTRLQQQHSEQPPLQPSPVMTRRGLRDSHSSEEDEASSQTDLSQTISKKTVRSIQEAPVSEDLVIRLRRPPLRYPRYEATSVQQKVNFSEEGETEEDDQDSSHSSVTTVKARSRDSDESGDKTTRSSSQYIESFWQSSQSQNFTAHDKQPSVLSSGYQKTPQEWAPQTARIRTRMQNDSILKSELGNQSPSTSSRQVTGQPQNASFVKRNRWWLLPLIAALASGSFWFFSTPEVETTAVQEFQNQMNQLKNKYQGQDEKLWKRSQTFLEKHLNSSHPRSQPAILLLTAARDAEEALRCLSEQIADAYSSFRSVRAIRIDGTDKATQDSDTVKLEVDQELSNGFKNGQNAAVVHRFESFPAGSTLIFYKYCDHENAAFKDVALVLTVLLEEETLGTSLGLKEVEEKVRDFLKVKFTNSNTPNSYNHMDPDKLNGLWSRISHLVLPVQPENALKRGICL
Sequence of Dickkopf-related protein 1 (Homo sapiens) (O94907 whole entry, looked up): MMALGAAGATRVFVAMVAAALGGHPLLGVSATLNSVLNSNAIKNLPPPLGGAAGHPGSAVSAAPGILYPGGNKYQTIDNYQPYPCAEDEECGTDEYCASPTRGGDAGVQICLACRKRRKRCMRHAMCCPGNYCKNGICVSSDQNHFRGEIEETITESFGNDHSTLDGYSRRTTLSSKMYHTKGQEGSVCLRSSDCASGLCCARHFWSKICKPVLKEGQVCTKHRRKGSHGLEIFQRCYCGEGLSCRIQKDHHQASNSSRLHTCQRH
Sequence of Fibroblast growth factor 10 (Homo sapiens) (O15520 whole entry, looked up): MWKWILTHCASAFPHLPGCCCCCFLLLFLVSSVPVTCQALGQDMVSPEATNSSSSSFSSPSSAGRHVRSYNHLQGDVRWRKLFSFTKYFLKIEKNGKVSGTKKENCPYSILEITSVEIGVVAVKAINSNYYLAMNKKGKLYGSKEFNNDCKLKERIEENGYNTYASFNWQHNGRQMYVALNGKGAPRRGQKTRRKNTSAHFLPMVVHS
Sequence of Follistatin-related protein 3 (Homo sapiens) (O95633 whole entry, looked up): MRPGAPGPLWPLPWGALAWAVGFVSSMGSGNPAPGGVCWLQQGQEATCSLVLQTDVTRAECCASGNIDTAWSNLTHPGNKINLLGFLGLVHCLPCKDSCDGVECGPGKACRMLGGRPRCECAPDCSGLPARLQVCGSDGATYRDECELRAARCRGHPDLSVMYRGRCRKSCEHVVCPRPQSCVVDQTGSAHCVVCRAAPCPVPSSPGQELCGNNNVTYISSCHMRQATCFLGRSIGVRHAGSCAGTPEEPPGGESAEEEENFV
Sequence of Epidermal growth factor receptor (Homo sapiens) (P00533 whole entry, looked up): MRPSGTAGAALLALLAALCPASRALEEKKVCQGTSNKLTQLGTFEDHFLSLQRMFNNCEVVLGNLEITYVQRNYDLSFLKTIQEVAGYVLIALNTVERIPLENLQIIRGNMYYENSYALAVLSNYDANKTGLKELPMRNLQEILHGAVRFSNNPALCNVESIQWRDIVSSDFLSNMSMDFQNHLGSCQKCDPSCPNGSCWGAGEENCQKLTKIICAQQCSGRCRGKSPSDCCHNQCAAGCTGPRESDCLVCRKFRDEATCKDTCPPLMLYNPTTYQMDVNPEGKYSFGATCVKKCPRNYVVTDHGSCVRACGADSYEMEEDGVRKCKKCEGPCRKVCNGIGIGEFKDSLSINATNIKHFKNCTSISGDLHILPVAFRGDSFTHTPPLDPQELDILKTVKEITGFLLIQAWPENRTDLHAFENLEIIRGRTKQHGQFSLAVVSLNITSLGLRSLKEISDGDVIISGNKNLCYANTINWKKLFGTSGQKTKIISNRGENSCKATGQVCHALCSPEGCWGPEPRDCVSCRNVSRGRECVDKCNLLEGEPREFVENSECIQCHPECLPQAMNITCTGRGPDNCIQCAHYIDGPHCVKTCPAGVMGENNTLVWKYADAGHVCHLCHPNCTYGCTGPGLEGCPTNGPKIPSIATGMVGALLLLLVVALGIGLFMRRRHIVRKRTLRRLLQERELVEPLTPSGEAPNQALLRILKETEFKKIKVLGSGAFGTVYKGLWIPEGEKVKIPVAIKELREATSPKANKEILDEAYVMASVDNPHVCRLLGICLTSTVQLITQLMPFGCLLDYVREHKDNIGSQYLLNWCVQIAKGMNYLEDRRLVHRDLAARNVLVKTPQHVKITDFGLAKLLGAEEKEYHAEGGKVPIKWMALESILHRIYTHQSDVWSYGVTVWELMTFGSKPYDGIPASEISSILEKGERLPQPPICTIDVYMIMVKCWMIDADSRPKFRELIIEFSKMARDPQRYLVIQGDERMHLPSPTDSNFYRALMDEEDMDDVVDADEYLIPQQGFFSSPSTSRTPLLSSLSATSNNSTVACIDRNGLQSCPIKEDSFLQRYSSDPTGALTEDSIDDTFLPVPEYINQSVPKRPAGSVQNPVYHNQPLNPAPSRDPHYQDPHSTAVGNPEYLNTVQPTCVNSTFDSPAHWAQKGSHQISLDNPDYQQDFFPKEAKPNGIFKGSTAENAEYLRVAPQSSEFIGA
Sequence of Left-right determination factor 2 (Homo sapiens) (O00292 whole entry, looked up): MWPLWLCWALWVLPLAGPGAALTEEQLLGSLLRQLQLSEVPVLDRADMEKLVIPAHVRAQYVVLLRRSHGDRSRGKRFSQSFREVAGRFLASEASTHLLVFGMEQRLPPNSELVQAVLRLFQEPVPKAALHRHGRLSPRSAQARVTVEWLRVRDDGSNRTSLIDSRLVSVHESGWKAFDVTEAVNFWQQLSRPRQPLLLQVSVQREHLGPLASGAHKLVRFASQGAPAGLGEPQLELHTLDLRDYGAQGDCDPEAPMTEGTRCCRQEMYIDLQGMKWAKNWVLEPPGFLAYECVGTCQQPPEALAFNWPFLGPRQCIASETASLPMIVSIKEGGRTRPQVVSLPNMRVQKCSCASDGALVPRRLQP
Sequence of Alpha-bungarotoxin (Bungarus multicinctus) (P60615 whole entry, looked up): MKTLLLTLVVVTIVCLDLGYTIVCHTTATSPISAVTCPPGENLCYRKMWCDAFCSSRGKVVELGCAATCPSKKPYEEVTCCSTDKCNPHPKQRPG

For the compound `O=C1O[C@@H](c2ccccc2)[C@@H](c2ccccc2)N2[C@@H](c3ccccc3OCCO)[C@]3(C(=O)Nc4ccccc43)[C@@H](C(=O)Nc3nc4ccccc4s3)[C@H]12`, the composite z-score worked out at 1.02 in assay [1]; 1.05 in assay [2]; 0.0859 in assay [3]; 1.23 in assay [5]; 1.02 in assay [6]; 0.383 in assay [7]. For the same compound, the composite z-score worked out at 0.799 in [8]; 0.287 in [9]; 0.33 in assay [10]; 1.45 in assay [11]; 0.108 in assay [13]; 1.41 in assay [14]. In addition, the composite z-score was 0.494 in [15]; -0.0621 in assay [16]; 0.206 in assay [17]; 1.96 in assay [18]; 0.618 in assay [19]; 1.56 in assay [20]. Also, the z-score in assay [4] was -1.86 (inactive); in assay [12], -3.25.

Consider `C=CC(=C)[C@H]1Oc2ccccc2S(=O)(=O)N2CCC[C@@H]12`, for which the composite z-score was -0.0608 in assay [1]; -0.144 in assay [2]; -0.0159 in assay [3]; -0.249 in assay [5]; -0.486 in assay [6]; 0.0976 in assay [7]. Also, the composite z-score was -0.0111 in [8]; 0.317 in assay [9]; 1.07 in [10]; -1.24 in [11]; 0.0569 in assay [13]; -0.523 in [14]. Besides, the composite z-score in assay [15] was -0.536; in assay [16], -0.138; in assay [17], -0.0211; in [18] it was -0.353; in [19], -0.448; in [20], 0.279. Besides, the z-score in assay [4] is -0.629 (inactive); in [12], -3.25.

For the compound `C=CCC(OC(C)=O)[C@@H]1[C@@H](N(Cc2cccc3ccccc23)C(=O)c2ccc(-c3ccccc3)cc2)c2cc(OCCCO)ccc2N1C(=O)c1ccc2ccccc2c1` (stereo not given in full), the composite z-score in assay [1] was -0.101; in [2] it was 0.25; in [3], 0.357; in assay [5], 0.0842; in assay [6], 0.293; in assay [7], 0.24. For the same compound, the composite z-score in [8] was 0.476; in assay [9], -0.601; in [10], 1.28; in assay [11], 0.564; in [13], -0.164; in [14] it was 0.268. For the same compound, the composite z-score in assay [15] is 0.544; in assay [16] it was -0.0196; in assay [17], -0.0709; in assay [18], 0.223; in assay [19], 0.923; in assay [20], -0.0516. The z-score in assay [4] is -0.157 (inactive); in [12], 0.098.

As for `CC(=O)n1cc(C(O)C2C=CC3C(=O)N(c4ccccc4)C(=O)C3N2Nc2ccc([N+](=O)[O-])cc2)c2ccccc21` (stereo not given), the composite z-score in assay [1] is 0.894; in assay [2] it was 0.929; in assay [3] it was 1.38; in assay [5], -0.0673; in assay [6], 1.28; in [7], -0.142. The composite z-score in [8] was 0.38; in assay [9], -0.113; in [10], 0.783; in assay [11], 0.275; in [13] it was -0.712; in [14], 1.73. The composite z-score in assay [15] is 0.571; in [16] it was -0.0459; in [17], -0.0243; in assay [18], 0.576; in [19] it was 1.87; in assay [20] it was 1.7. For the same compound, the z-score was 0.138 (inactive) in assay [4] and -0.0176 in assay [12].

Regarding `[N-]=[N+]=Nc1ccccc1[C@@H]1OC(c2ccc(OCCCO)cc2)=N[C@]1(Cc1ccccc1)C(=O)N1CCOCC1`, the composite z-score in [1] was found to be 0.839; in assay [2] it was 1.05; in assay [3], 1.11; in [5], 1.39; in assay [6], 1.28; in assay [7], 0.308. In addition, the composite z-score in assay [8] came out at 1.16; in [9], 0.284; in assay [10] it was 0.904; in assay [11], 1.44; in assay [13], 0.425; in assay [14] it was 1.65. For the same compound, the composite z-score in [15] amounted to 0.959; in assay [16], 0.72; in assay [17], 0.315; in assay [18], 0.314; in assay [19], 1.21; in assay [20] it was 1.3. Further, the figures for the z-score in [4] and in [12] were -1.15 (inactive) and -1.41, respectively.

Take `O=C1C[C@]2(c3ccc([N+](=O)[O-])cc3)C(=O)N(CC(F)(F)F)c3cc(CO)ccc3[C@H]2N1C1CCCCC1`: the composite z-score in assay [1] was -0.535; in [2] it was 0.246; in assay [3] it was 0.564; in assay [5], -0.431; in [6], -0.161; in assay [7], -1.1. Also, the composite z-score in assay [8] is -0.883; in [9], -0.906; in assay [10], 0.23; in assay [11], -0.83; in assay [13] it was -1.34; in assay [14], -0.74. Moreover, the composite z-score in assay [15] was -0.624; in assay [16] it was -0.103; in assay [17] it was -0.221; in assay [18] it was -0.495; in assay [19], -0.555; in [20], -0.605. For the same compound, the z-score was 0.465 (inactive) in [4] and 0.909 in assay [12].
